Measured values published in the supplement of paper PMC10849652.
About 7,900 targets were measured; listed, in parts, are those with a hit and a random draw of the rest. About 0.6% of all pairs of compound and target were hits.

Tests used:
Test in all cases: log2 fold change, soluble protein after heating vs DMSO (PISA); higher = thermal stabilisation; K562 cells, 10 uM, 30 min; active = over 0.2 and 3.5 SD of the protein, either way, in both replicates (recomputed)
[1] = compound: NC(=O)Nc1cc(-c2cccc(F)c2)sc1C(=O)N[C@H]1CCCNC1
How it was run: (§1)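 Soluble protein was quantified by TMTpro 16plex LC-MS/MS after channel sums were equalised. It was obtained as the supernatant after 21,000xg for 90 min from pooled aliquots of K562 cells (2×10^6 cells/mL, 10 μM compound, 30 min) heated for 3 min across 48°C-58°C and extracted in PBS with 0.5% NP-40 at 4°C. Thermal stability values are relative to control samples and come from duplicates. They are given as log2 fold changes.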

[2] = compound: NC(=O)c1cnc(N[C@@H]2CCCC[C@@H]2N)nc1Nc1cccc(-n2nccn2)c1
How it was run: as §1

[3] = compound: NC1(c2ccc(-c3nc4ccn5c(=O)[nH]nc5c4cc3-c3ccccc3)cc2)CCC1
How it was run: as §1

[4] = compound: NCC(=O)Nc1ccc(-n2nc(C(F)(F)F)cc2-c2ccc3c(ccc4ccccc43)c2)cc1
How it was run: as §1

entinostat = compound: Nc1ccccc1NC(=O)c1ccc(CNC(=O)OCc2cccnc2)cc1 [entinostat]
How it was run: as §1

vorinostat = compound: O=C(CCCCCCC(=O)Nc1ccccc1)NO [vorinostat]
How it was run: as §1

citarinostat = compound: O=C(CCCCCCNC(=O)c1cnc(N(c2ccccc2)c2ccccc2Cl)nc1)NO [citarinostat]
How it was run: as §1

silmitasertib = compound: O=C(O)c1ccc2c(c1)nc(Nc1cccc(Cl)c1)c1ccncc12 [silmitasertib]
How it was run: as §1

[5] = compound: O=C1NC(=O)C(c2cnc3ccccn23)=C1c1cn2c3c(cc(F)cc13)CN(C(=O)N1CCCCC1)CC2
How it was run: as §1

[6] = compound: c1cc(OCCN2CCCCC2)cc(-c2n[nH]c3ccc(-c4nnc[nH]4)cc23)c1
How it was run: as §1

Measured: log2 fold change

MED1 (UniProt Q15648)
inactive: [1] 0.027 | [2] -0.064 | [3] 0.002 | [4] -0.113 | entinostat -0.018 | vorinostat 0.05 | citarinostat -0.001 | silmitasertib -0.002 | [5] 0.063 | [6] -0.124

JMJD6 isoform 3 (UniProt Q6NYC1)
inactive: [1] 0.01 | [2] -0.057 | [3] -0.068 | [4] -0.019 | entinostat 0.039 | vorinostat 0.048 | citarinostat 0.064 | silmitasertib 0.081 | [5] -0.061 | [6] -0.014

L2HGDH (UniProt Q9H9P8)
inactive: [1] -0.035 | [2] -0.026 | [3] -0.145 | [4] 0.007 | entinostat -0.012 | vorinostat -0.014 | citarinostat 0.029 | silmitasertib 0.15 | [5] -0.053 | [6] 0.029

MAP1LC3B2 (UniProt A6NCE7)
inactive: [1] -0.023 | [2] -0.022 | [3] -0.128 | [4] -0.085 | entinostat 0.012 | vorinostat -0.058 | citarinostat 0.046 | silmitasertib -0.015 | [5] -0.001 | [6] -0.103

LYN (UniProt P07948)
UniProt P07948, sequence (P07948 whole entry, looked up): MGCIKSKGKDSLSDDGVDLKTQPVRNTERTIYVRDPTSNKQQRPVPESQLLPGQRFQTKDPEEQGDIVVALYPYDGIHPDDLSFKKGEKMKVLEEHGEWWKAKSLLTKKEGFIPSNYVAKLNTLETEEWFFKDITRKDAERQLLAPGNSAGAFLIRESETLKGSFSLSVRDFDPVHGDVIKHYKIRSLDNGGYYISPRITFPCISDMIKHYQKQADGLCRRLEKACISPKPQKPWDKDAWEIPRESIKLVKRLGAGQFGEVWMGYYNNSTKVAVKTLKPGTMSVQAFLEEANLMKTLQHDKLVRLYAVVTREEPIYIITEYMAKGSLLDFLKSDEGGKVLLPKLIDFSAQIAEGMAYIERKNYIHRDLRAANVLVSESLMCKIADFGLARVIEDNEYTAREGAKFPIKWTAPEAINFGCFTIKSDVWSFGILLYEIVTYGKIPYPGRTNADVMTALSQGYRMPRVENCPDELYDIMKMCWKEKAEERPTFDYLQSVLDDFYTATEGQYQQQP
active: [1] 0.385
inactive: [2] 0.048 | [3] -0.048 | [4] -0.016 | entinostat -0.006 | vorinostat 0.058 | citarinostat 0.017 | silmitasertib 0.176 | [5] 0.022 | [6] 0.143

LEO1 (UniProt Q8WVC0)
inactive: [1] 0.003 | [2] -0.06 | [3] -0.028 | [4] -0.11 | entinostat 0.005 | vorinostat 0.088 | citarinostat 0.009 | silmitasertib 0.068 | [5] -0.153 | [6] -0.055

ITIH4 (UniProt Q14624)
inactive: [1] 0.064 | [2] -0.041 | [3] -0.136 | [4] -0.054 | entinostat 0.048 | vorinostat 0.343 | citarinostat 0.054 | silmitasertib 0.083 | [5] -0.005 | [6] 0.275

LGALS8 isoform 2 (UniProt O00214)
UniProt O00214, sequence (O00214 whole entry, looked up): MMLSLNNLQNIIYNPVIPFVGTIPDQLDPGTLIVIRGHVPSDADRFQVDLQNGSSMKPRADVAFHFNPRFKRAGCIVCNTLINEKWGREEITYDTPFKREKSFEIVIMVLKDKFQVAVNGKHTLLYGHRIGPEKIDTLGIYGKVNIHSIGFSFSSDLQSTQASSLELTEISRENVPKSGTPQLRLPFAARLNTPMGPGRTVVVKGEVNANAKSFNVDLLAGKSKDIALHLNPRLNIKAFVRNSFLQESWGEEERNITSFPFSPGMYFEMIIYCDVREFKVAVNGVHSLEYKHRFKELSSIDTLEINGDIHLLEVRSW
inactive: [1] -0.053 | [2] -0.096 | [3] 0.179 | [4] 0.055 | entinostat 0.091 | vorinostat 0.078 | citarinostat 0.051 | silmitasertib 0.147 | [5] 0.121 | [6] -0.129

LMNB2 (UniProt Q03252)
inactive: [1] 0.079 | [2] -0.077 | [3] 0.068 | [4] -0.09 | entinostat -0.006 | vorinostat -0.047 | citarinostat 0.015 | silmitasertib 0.018 | [5] -0.101 | [6] -0.07

KIF11 (UniProt P52732)
UniProt P52732, sequence (P52732 whole entry, looked up): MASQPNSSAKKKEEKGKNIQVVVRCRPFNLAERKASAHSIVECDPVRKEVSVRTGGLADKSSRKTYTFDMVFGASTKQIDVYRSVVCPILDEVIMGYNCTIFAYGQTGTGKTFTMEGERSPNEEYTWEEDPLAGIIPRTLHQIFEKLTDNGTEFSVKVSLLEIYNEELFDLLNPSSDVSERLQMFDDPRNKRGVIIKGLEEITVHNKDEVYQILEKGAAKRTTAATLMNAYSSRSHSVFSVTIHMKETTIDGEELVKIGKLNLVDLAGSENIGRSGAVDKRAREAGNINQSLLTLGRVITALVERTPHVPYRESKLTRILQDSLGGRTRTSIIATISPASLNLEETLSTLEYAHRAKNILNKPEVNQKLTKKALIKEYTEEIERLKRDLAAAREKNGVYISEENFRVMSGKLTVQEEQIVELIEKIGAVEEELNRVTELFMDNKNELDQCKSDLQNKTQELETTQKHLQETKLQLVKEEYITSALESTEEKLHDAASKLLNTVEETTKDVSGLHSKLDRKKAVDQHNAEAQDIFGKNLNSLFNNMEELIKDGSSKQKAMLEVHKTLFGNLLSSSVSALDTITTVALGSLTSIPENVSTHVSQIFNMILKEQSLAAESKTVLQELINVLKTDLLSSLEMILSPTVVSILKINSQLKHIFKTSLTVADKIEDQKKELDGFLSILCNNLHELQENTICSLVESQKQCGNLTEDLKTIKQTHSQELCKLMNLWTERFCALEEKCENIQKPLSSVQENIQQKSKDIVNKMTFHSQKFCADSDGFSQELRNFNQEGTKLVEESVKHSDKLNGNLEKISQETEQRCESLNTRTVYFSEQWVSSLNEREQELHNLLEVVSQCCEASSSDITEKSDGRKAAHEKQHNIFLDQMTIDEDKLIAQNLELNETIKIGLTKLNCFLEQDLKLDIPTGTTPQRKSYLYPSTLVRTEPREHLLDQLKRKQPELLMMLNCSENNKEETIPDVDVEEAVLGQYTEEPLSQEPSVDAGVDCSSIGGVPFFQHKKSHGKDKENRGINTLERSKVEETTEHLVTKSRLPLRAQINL
inactive: [1] -0.096 | [2] -0.075 | [3] -0.001 | [4] -0.067 | entinostat 0.023 | vorinostat 0.099 | citarinostat -0.006 | silmitasertib 0.147 | [5] 0.182 | [6] -0.044

LRRFIP1 (UniProt Q32MZ4)
inactive: [1] -0.027 | [2] 0.015 | [3] 0.056 | [4] 0.024 | entinostat -0.042 | vorinostat -0.079 | citarinostat -0.007 | silmitasertib 0.049 | [5] 0.01 | [6] -0.013

LDLR (UniProt P01130)
inactive: [1] 0.005 | [2] 0.093 | [3] 0.008 | [4] 0.124 | entinostat 0.057 | vorinostat -0.038 | citarinostat -0.035 | silmitasertib 0.074 | [5] 0.019 | [6] -0.071

MARCKSL1 (UniProt P49006)
UniProt P49006, sequence (P49006 whole entry, looked up): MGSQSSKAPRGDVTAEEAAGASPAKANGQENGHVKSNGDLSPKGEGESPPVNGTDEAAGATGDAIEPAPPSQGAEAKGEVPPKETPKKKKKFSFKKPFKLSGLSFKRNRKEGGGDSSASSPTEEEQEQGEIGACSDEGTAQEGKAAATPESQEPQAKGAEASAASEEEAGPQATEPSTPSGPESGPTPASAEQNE
inactive: [1] -0.02 | [2] 0.028 | [3] -0.01 | [4] 0.002 | entinostat 0.075 | vorinostat -0.062 | citarinostat 0.162 | silmitasertib -0.115 | [5] -0.035 | [6] 0.089

LSS (UniProt P48449)
inactive: [1] 0.017 | [2] 0.108 | [3] 0.142 | [4] -0.049 | entinostat 0.003 | vorinostat 0.052 | citarinostat -0.01 | silmitasertib 0.001 | [5] -0.001 | [6] -0.033

KIF13A (UniProt Q9H1H9)
inactive: [1] -0.049 | [2] -0.008 | [3] -0.078 | [4] -0.064 | entinostat 0.04 | vorinostat -0.178 | citarinostat -0.041 | silmitasertib 0 | [5] -0.005 | [6] -0.061

IRF3 (UniProt Q14653)
UniProt Q14653, sequence (Q14653 whole entry, looked up): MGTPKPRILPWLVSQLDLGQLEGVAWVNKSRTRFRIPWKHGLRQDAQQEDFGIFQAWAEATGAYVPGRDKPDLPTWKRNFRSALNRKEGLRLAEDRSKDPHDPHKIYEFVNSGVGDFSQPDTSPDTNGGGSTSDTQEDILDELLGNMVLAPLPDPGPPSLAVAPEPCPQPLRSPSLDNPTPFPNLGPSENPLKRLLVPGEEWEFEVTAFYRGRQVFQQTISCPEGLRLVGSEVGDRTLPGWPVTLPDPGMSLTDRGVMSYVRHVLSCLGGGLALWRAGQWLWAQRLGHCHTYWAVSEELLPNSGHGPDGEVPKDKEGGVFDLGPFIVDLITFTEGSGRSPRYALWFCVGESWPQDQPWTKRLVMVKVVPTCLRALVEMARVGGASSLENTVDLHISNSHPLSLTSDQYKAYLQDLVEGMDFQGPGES
inactive: [2] -0.021 | [3] -0.021 | [4] -0.022 | entinostat -0.078 | vorinostat 0.06 | citarinostat 0.028 | silmitasertib -0.044 | [5] -0.047 | [6] -0.028
active: [1] 0.221

LEMD2 (UniProt Q8NC56)
UniProt Q8NC56, sequence (Q8NC56 whole entry, looked up): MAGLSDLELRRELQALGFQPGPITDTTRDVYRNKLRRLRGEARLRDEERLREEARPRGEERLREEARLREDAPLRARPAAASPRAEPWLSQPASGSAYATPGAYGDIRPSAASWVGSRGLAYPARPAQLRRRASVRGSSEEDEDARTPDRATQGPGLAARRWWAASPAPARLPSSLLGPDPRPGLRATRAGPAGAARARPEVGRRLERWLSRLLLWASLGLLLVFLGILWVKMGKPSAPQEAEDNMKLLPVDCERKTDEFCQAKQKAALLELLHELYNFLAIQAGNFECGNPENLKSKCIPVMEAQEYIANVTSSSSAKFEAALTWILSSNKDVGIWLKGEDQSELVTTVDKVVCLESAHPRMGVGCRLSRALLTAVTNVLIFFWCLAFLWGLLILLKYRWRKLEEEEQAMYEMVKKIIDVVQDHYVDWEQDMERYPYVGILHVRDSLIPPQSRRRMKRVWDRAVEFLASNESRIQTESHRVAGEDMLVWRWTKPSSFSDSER
inactive: [1] 0.008 | [2] -0.139 | [3] -0.112 | [4] -0.157 | entinostat 0.004 | vorinostat 0.04 | citarinostat 0.058 | silmitasertib -0.044 | [5] -0.02 | [6] -0.046

MAGEC2 (UniProt Q9UBF1)
inactive: [1] 0.013 | [2] -0.037 | [3] -0.021 | [4] -0.004 | entinostat -0.009 | vorinostat 0.032 | citarinostat 0.029 | silmitasertib 0.057 | [5] 0.089 | [6] -0.09

MIF (UniProt P14174)
UniProt P14174, sequence (P14174 whole entry, looked up): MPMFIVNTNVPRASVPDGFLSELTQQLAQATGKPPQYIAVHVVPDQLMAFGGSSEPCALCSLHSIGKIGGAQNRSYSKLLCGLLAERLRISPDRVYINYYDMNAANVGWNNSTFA
inactive: [1] -0.059 | [2] 0.092 | [3] 0.103 | [4] 0.048 | entinostat 0.099 | vorinostat -0.085 | citarinostat -0.013 | silmitasertib 0.036 | [5] -0.196 | [6] 0.063

LARP4 isoform 4 (UniProt Q71RC2)
inactive: [1] -0.034 | [2] -0.094 | [3] 0.084 | [4] 0.048 | entinostat 0.037 | vorinostat 0.133 | citarinostat -0.004 | silmitasertib 0.043 | [5] 0.009 | [6] -0.116

LARP1 (UniProt Q6PKG0)
inactive: [1] -0.064 | [2] 0.002 | [3] 0.051 | [4] -0.04 | entinostat 0.02 | vorinostat 0.043 | citarinostat -0.025 | silmitasertib 0.028 | [5] 0.113 | [6] -0.133

MAP4K5 (UniProt Q9Y4K4)
inactive: [1] 0.217 | [2] 0 | [3] -0.002 | [4] -0.097 | entinostat -0.012 | vorinostat 0.074 | citarinostat 0.02 | silmitasertib -0.09 | [5] 0.073 | [6] 0.026

MAP2K7 isoform 4 (UniProt O14733)
UniProt O14733, sequence (O14733 whole entry, looked up): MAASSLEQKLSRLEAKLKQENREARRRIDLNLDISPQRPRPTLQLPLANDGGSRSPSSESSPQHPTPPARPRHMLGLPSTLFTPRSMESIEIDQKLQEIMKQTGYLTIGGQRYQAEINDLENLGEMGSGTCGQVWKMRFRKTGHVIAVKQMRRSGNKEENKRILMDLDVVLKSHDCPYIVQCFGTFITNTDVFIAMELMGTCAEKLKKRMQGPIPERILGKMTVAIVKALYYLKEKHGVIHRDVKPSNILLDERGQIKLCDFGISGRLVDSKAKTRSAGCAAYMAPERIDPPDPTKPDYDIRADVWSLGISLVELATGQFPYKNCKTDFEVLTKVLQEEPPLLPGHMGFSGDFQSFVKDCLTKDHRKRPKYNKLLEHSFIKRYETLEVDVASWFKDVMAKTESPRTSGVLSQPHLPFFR
inactive: [1] 0.008 | [2] -0.051 | [3] -0.078 | [4] -0.015 | entinostat 0.015 | vorinostat 0.084 | citarinostat 0.041 | silmitasertib -0.019 | [5] -0.052 | [6] -0.044

LRBA (UniProt P50851)
inactive: [1] 0.002 | [2] -0.058 | [3] -0.146 | [4] -0.039 | entinostat 0.016 | vorinostat 0.049 | citarinostat 0.034 | silmitasertib 0.033 | [5] -0.025 | [6] -0.026

KLHDC4 (UniProt Q8TBB5)
UniProt Q8TBB5, sequence (Q8TBB5 whole entry, looked up): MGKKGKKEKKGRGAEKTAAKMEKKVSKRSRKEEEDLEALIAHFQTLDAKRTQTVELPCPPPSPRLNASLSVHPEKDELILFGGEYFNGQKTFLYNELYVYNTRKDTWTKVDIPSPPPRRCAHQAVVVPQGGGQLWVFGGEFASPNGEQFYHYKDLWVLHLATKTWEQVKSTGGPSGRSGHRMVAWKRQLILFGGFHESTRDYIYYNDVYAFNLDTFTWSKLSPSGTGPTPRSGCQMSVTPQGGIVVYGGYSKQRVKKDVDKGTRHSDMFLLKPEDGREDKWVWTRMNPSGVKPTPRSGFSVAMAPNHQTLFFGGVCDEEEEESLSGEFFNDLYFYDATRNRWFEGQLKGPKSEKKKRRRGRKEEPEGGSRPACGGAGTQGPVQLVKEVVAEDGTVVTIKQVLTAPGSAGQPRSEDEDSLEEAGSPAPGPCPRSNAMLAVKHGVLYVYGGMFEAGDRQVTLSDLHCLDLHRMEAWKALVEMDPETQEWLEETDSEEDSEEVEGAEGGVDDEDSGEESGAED
inactive: [1] 0.013 | [2] -0.006 | [3] 0.224 | [4] -0.105 | entinostat -0.055 | vorinostat -0.014 | citarinostat 0.042 | silmitasertib -0.003 | [5] 0.125 | [6] -0.036

LONP2 (UniProt Q86WA8)
UniProt Q86WA8, sequence (Q86WA8 whole entry, looked up): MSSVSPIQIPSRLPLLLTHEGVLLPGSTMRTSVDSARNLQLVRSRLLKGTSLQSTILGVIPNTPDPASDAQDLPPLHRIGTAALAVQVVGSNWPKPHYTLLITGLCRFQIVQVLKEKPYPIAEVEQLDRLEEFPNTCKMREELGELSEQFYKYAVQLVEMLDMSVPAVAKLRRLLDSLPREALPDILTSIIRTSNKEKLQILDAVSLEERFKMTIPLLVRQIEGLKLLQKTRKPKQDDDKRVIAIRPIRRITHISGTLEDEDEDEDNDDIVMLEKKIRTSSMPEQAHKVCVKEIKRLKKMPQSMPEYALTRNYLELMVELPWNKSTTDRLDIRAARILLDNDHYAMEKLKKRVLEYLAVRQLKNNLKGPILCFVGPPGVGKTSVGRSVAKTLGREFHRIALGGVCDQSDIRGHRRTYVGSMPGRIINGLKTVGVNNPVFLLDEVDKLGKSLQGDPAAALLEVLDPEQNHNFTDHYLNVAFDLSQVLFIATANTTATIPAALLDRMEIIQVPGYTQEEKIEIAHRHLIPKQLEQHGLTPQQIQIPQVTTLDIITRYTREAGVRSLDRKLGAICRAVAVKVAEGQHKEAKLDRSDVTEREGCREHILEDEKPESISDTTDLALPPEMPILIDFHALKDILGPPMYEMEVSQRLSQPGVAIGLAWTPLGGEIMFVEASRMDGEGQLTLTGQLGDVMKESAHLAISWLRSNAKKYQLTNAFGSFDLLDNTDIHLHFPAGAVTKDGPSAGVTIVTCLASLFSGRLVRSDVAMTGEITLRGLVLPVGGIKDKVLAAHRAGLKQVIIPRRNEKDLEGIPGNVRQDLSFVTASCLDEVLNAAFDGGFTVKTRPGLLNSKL
inactive: [1] 0.094 | [2] 0.024 | [3] -0.279 | [4] 0.041 | entinostat -0.05 | vorinostat -0.006 | citarinostat -0.069 | silmitasertib 0.105 | [5] -0.007 | [6] -0.219

MFN2 (UniProt O95140)
inactive: [1] -0.081 | [2] -0.088 | [3] -0.104 | [4] -0.168 | entinostat 0.014 | vorinostat -0.019 | citarinostat -0.021 | silmitasertib -0.024 | [5] -0.019 | [6] -0.008

ME2 (UniProt P23368)
inactive: [1] -0.015 | [2] -0.034 | [3] 0.07 | [4] -0.033 | entinostat -0.013 | vorinostat 0.058 | citarinostat 0.025 | silmitasertib 0.186 | [5] -0.017 | [6] -0.093

KNTC1 (UniProt P50748)
inactive: [1] -0.037 | [2] -0.1 | [3] -0.193 | [4] -0.046 | entinostat 0.049 | vorinostat 0.029 | citarinostat 0.037 | silmitasertib 0.077 | [5] 0.013 | [6] -0.004

MED17 (UniProt Q9NVC6)
inactive: [1] 0.068 | [3] 0.049 | [4] -0.034 | entinostat -0.128 | vorinostat 0.045 | citarinostat 0.014 | silmitasertib 0.074 | [5] 0.112 | [6] 0.126
active: [2] -0.33
